Most compounds without a hit are left out; they make up all but 12% or so of the library.
JMJD2A Tudor inh: qHTS Assay for Inhibitors of JMJD2A-Tudor Domain. Lysine-specific demethylase 4A (Homo sapiens), O75164. AlphaScreen JMJD2A-Tudor / H3K4me3 peptide binding. Potency, µM (titrated, usually from 114 µM), usual class: inhibitors. hit rate 4.4% among 390,000; further: nearly all actives have a fitted effect of over 50% in size
PLK1 PBD block: qHTS for Inhibitors of PLK1-PDB (polo-like kinase 1 - polo-box domain): Primary Screen; Plk1 PBD binding of FITC phosphopeptide, fluorescence polarization; AID 720504, 2013; hit rate 2.8% among 360,000; Serine/threonine-protein kinase PLK1 (Homo sapiens), P53350; Potency, µM, hits mostly inhibitors; further: series mostly up to about 57 µM; nearly all actives have a fitted effect of over 65% in size
HP1b chromo inh: HTS for Inhibitors of HP1-beta Chromodomain Interactions with Methylated Histone Tails. hit rate 0.56% among 390,000. AlphaScreen HP1-beta / biotin-H3K9me3 peptide binding. Potency, µM (highest dose often 114 µM), hits mostly inhibitors. AID 540317, 2011; further: nearly all actives have a fitted effect of over 70% in size
Target sequence (P83916 whole entry, looked up): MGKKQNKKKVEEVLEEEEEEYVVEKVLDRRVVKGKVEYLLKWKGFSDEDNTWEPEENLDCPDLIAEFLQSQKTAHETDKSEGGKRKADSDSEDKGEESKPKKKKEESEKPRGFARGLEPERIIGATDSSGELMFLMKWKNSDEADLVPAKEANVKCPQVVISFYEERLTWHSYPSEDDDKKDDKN
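HP1-beta protein (50 nM final) preincubated 30 min at room temperature with biotinylated H3(1-18)K9me3 peptide (50 nM) in PBS pH 7.4, 0.01% Tween-20, then compound added for 30 min. AlphaScreen streptavidin donor/nickel chelate acceptor beads (10 ug/mL final), 30 min dark, luminescence read.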
Sfp inh: qHTS Assay for Inhibitors of Bacillus subtilis Sfp phosphopantetheinyl transferase (PPTase); Potency, µM, actives largely listed as inhibitors; 4'-phosphopantetheinyl transferase ffp (Bacillus subtilis), Q9F4F7; hit rate 3.5% among 310,000; AID 1490, 2009; Biochemical Sfp PPTase activity, qHTS;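 further: the enzyme is Sfp with the accession as filed and its product quenches rhodamine fluorescence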
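Fluorescence-quenching assay: 15 nM Sfp-PPTase preincubated 15 min at room temperature with compound, then 5 uM rhodamine-CoA and 12.5 uM BHQ-2-labelled YbbR peptide added. Fluorescence (ex 525/em 598 nm) read at start and after 30 min; difference gives rate.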
G9a inh-1: qHTS Assay for Inhibitors of Histone Lysine Methyltransferase G9a; Histone-lysine N-methyltransferase EHMT2 (Homo sapiens), Q96KQ7; G9a H3K9 monomethylation, AlphaScreen, 2 h; Potency, µM (top dose mostly 102 µM), most hits filed as inhibitors; hit rate 8.8% among 350,000; further: nearly all actives have a fitted effect of over 75% in size
Target sequence (Q96KQ7 913-1193 limits assumed): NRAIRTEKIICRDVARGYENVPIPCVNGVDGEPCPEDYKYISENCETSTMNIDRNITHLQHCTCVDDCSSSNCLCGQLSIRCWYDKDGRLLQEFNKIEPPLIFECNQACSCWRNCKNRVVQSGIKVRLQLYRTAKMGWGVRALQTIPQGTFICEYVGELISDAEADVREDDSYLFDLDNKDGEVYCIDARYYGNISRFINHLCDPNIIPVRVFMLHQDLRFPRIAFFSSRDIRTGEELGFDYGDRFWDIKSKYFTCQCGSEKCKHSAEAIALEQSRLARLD
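Step 1: enzyme (final 20 nM) with compound, 15 min RT. Step 2: substrate peptide 500 nM and SAM 20 uM, 2 h RT. Step 3: anti-H3K9me1 antibody and AlphaScreen beads, 10 min, then plate read.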
BAZ2B block: qHTS Assay for Inhibitors of BAZ2B; AlphaScreen BAZ2B-H3K14Ac peptide displacement; Potency, µM (top dose mostly 114 µM), usual class: inhibitors; hit rate 4.4% among 360,000; Bromodomain adjacent to zinc finger domain protein 2B (Homo sapiens), Q9UIF8; further: nearly all actives have a fitted effect of over 60% in size
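Multi-concentration screen (max 110 uM) measuring displacement of acetylated histone H3 peptide from BAZ2B by AlphaScreen, using 50 nM protein, 50 nM peptide and 10 ug/mL streptavidin donor plus Ni-chelate acceptor beads.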
Sfp inh conf: Confirmation qHTS Assay for Inhibitors of Bacillus subtilis Sfp phosphopantetheinyl transferase (PPTase) | Potency, µM (top dose mostly 114 µM), hits mostly inhibitors | shares compounds with Sfp inh | hit rate 79% among 380 | Sfp PPTase enzymatic assay, qHTS titration
Target sequence (Q9F4F7 whole entry, looked up): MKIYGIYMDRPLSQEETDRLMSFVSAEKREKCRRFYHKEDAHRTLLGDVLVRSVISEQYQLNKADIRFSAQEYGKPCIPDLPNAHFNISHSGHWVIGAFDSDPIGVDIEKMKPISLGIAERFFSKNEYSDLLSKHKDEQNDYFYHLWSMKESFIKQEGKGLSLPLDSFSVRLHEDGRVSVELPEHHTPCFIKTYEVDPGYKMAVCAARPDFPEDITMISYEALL
Sfp gel assay: Gel-Based Assay for Inhibitors of Bacillus subtilis Sfp phosphopantetheinyl transferase (PPTase). shares compounds with Sfp inh. purified Sfp, gel-based phosphopantetheinylation read-out. Potency, µM, most hits filed as inhibitors. hit rate 20% among 210;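 active means potency below 100 µM; inconclusive means dose-dependent response but potency above 100 µM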;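 further: potency is an IC50 for inhibitors of Sfp transfer activity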
G9a inh-2: qHTS Assay for Inhibitors of Histone Lysine Methyltransferase G9a: Hit Confirmation | shares compounds with JMJD2A Tudor inh | G9a H3K9 monomethylation, AlphaScreen, 2 h | Potency, µM, hits mostly inhibitors | hit rate 89% among 370 | AID 588344, 2011; further: nearly all actives have a fitted effect of over 65% in size
TbPYK inh: qHTS of Trypanosoma Brucei Inhibitors: Confirmatory Assay for Cherry-picked Compounds; shares compounds with PLK1 PBD block; recombinant TbPYK, Kinase-Glo ATP luminescence; Potency, µM (highest dose often 76.9 µM), actives largely listed as inhibitors; hit rate 67% among 890; further: nearly all actives have a fitted effect of over 70% in size
TbPYK orthogonal: qHTS of Trypanosoma Brucei Inhibitors: Orthogonal Assay for Cherry-picked Compounds. shares compounds with PLK1 PBD block. AID 720584, 2013. Potency, µM (top dose mostly 76.9 µM), usual class: inhibitors. hit rate 62% among 890. recombinant TbPYK, ADP-Glo luminescence, 60 min; further: nearly all actives have a fitted effect of over 75% in size
Numbers stand for hits; 0 = inactive; ? = inconclusive; - = no result shown; [ ] = another dose, or the depositor's remark. Unless noted, the call rests on the fitted dose curve; in most records, active means well fitted curve in the direction sought with a large enough effect; inconclusive means small, poorly fitted or top-dose-only effect, or another doubt; inactive means no such curve, though single readings can be large; an effect the other way counts as inactive or inconclusive.

SMILES	JMJD2A Tudor inh	PLK1 PBD block	HP1b chromo inh	Sfp inh	G9a inh-1	BAZ2B block	Sfp inh conf	Sfp gel assay	others
O=C1CC(c2ccccc2)n2nc(NC(=O)c3ccccc3)nc2N1 (stereo unspecified)	0	0	0	0	0	0	-	-
CCOc1ccc(S(=O)(=O)NCCc2csc3nc(-c4cccc(C)c4)nn23)cc1	0	-	0	-	0	0	-	-
CC1CCCN(C(=O)c2nn(C)c3c2CSc2ccccc2-3)C1 (stereo unspecified)	?	?	0	44.7µM	-	0	52.7µM	-	TbPYK inh=7.94µM;TbPYK orthogonal=10µM
Cc1ccc(/C=C/C(=O)NCCc2ccccc2)o1	28.2µM	26.7µM	?	7.94µM	8.91µM	?	18.7µM	-	TbPYK inh=?;TbPYK orthogonal=?
O=C(CSc1ccc(-c2ccco2)nn1)c1ccccc1	?	?	0	3.16µM	7.94µM	50.1µM	9.37µM	-	TbPYK inh=?;TbPYK orthogonal=31.6µM
COc1ccccc1N1C(=O)C=C(Sc2nc(C)cc(C)n2)C1=O	7.94µM	2.99µM	8.91µM	3.16µM	0.447µM	?	1.67µM	6.17µM	TbPYK inh=2.51µM;TbPYK orthogonal=3.16µM
CC(C)C(=O)N1CCN(c2nc(-c3ccc(Cl)cc3)cs2)CC1	0	0	0	0	?	0	-	-
Cc1cc2cc3c(cc2nc1SCc1ccccn1)OCCO3	0	0	0	0	0	0	-	-
Cc1ccc(/C=C/c2onc(C)c2S(=O)(=O)N2CCC(C(=O)Nc3ccc(C)c(N(C)C)c3)CC2)cc1	0	-	0	-	0	0	-	-
O=S(=O)(c1cccnc1)N1CCN(c2nc(-c3cccs3)nc3ccccc23)CC1	0	-	0	-	-	-	-	-
COc1ccc(/C(O)=C2/C(=O)C(=O)N(CC3CCCO3)C2c2cccc(OC)c2)cc1 (stereo unspecified)	0	0	0	0	0	0	-	-
COc1ccc(-c2sc3cc4c(cc3c2C#CC2(O)CCCCC2)OCO4)cc1	0	0	0	-	0[0.501 µM]	?	-	-
O=C(c1ccc(-c2ccc([N+](=O)[O-])cc2)o1)N1CCCCC1	?	0	0	16µM	?	?	19µM	?
COc1ccc(C2=CC(=O)C[C@H](c3ccc(OC)c(OC)c3)C2)cn1	0	0	0	-	0[0.501 µM]	0	-	-	TbPYK inh=0;TbPYK orthogonal=0
Clc1ccc(-c2csc3ncnc(NCCN4CCOCC4)c23)cc1	0	0	0	0	0	0	-	-
Nc1cccnc1Sc1cccc(Cl)c1	0	?	0	3.16µM	0	0	18.7µM	-
O=C(O)Cn1ncc2c1-c1ccoc1CC2	56µM	0	0	45µM	11µM	?	?	-
O=C(CC(Nc1ccc(Cl)cc1)C(=O)O)c1ccccc1 (stereo unspecified)	0	0	0	7.1µM	2.2µM	0	?	?
COc1ccccc1C(=O)NS(=O)(=O)c1ccc(C)cc1	0	0	0	-	-	-	-	-
CCOc1ccc(S(=O)(=O)N2CCC(C(=O)NC3CCCCC3)CC2)cc1	0	0	0	0	?	0	-	-
COC(=O)c1sc(NC(=O)c2cc(-c3ccccc3)nc3ccccc23)c(C#N)c1C	0	2.67µM	7.94µM	0.631µM	?	0	8.35µM	-	TbPYK inh=7.08µM;TbPYK orthogonal=7.08µM
COc1cccc(CNc2ccc(N3CCC(C)CC3)cc2)c1OC	20µM	0	0	10µM	?	39.8µM	?	0	G9a inh-2=2
c1cncc(Nc2nc(-c3cccs3)cs2)c1	20µM	18.9µM	?	5.01µM	?	?	29.6µM	?	TbPYK inh=0;TbPYK orthogonal=?
O=C(O)COCc1nc2ccccc2s1	0	0	0	25.1µM	50.1µM	0	0	?
O=C(Nc1ccccc1)C1CCOC1=O (stereo unspecified)	0	0	0	-	-	-	-	-
SMILES	JMJD2A Tudor inh	PLK1 PBD block	HP1b chromo inh	Sfp inh	G9a inh-1	BAZ2B block	Sfp inh conf	Sfp gel assay	others
COC(=O)C1=C(C)NC(C)=C(C(=O)OCC(C)C)C1c1ccccc1[N+](=O)[O-] (stereo unspecified)	20µM	18.9µM	15.8µM	39.8µM	11.2µM	-	37.3µM	-
O=C(O)CCc1ccc(-c2cccs2)o1	100µM	?	?	2.82µM	?	56.2µM	6.63µM	-	G9a inh-2=7.94
Cc1cc(C)nc(SCNC(=O)c2ccccc2)n1	?	0	0	7.94µM	10µM	0	52.7µM	0
CCOc1cc(/C=C2\SC(=N)N(c3nccs3)C2=O)ccc1OCCN1CCOCC1	0	0	0	0	0	0	-	-	TbPYK inh=?;TbPYK orthogonal=?
O=C(CC(Nc1ccccc1Cl)C(=O)O)c1ccccc1 (stereo unspecified)	0	0	0	4µM	?	0	13µM	?
Cc1cc2cc(C(c3nnnn3CC3CCCO3)N3CCCc4ccccc43)c(=O)[nH]c2cc1C (stereo unspecified)	?	0	0	1.4µM	?	0	19µM	-
CC(C)(C)NC(=O)C(c1cccnc1)N(C(=O)c1ccc(Cl)nc1)C1CCCC1 (stereo unspecified)	0	0	0	3.5µM	2.8µM	56µM	0	0
Cc1cc(C)c(NC(=O)c2cc(C)nc3c2c(C)nn3-c2cccc(F)c2)c(C)c1	0	-	0	-	0	0	-	-
NC(=O)[C@@H]1CCCCNc2c(F)cc([N+](=O)[O-])cc2C(=O)N[C@@H](CC(=O)O)C(=O)N[C@@H](CCC(=O)O)C(=O)N1	?	0	0	0	?	0	-	-
O=C(O)CCSc1nnc(SCC(=O)NC2CCS(=O)(=O)C2)s1 (stereo unspecified)	0	0	0	-	-	-	-	-
O=C(O)c1cc(/C=C/C(=O)c2cc(F)ccc2O)c2c(c1)COCO2	?	?	0	22µM	-	50µM	47µM	0
N#C/C(=C/c1ccc(N2CCCCCC2)o1)c1ccc(Cl)cc1	39.8µM	0	0	5.01µM	7.94µM	44.7µM	18.7µM	-	TbPYK inh=?;TbPYK orthogonal=35.5µM
